This is one part of the list. Inconclusive results are not listed.
test: Confirmation Concentration-Response Assay for Allosteric/Competitive Inhibitors of Caspase-1; details: purified caspase-1, fluorogenic substrate cleavage; compound fluorescence baseline read; at 57.5 µM
Text: NIH Molecular Libraries Screening Centers Network [MLSCN]
NIH Chemical Genomics Center [NCGC]
PI Name: Dr. James Wells,
Dr. Enrique Perez-Paya, Dr.Janice Williams, Dr. Dennis Wolan, a person
The caspases (Cysteine Aspartyl Protease) comprise a related family of 14 dimeric proteases that are critical mediators of apoptosis (programmed cell death) and inflammation. The caspases represent an important class of drug targets for stroke, ischemia, cancer and inflammatory diseases. […] One goal of this project was to identify compounds that act as allosteric inhibitors via stabilizing the procaspase form of the enzyme. […]
The biochemical assay was configured using purified caspase 1 at a high enzyme concentration to promote formation of the homodimers and thus facilitate the identification of allosteric inhibitors. […] After initiation of the assay with substrate the plates were rapidly read using an automated robotic system (Kalypsys, Inc.) to maintain consistent timing. […] Product formation was also measured after 1 hour. […]
Caspase 1 was prepared in buffer (50 mM HEPES pH 7.5, 50 mM KCl, 200 mM NaCl, 10 mM DTT, 0.1% CHAPS) at a concentration of 66.6 nM and 3 uL was dispensed to all wells using black solid Kalypsys 1536-well plates. […] The plates were then exposed using 405 nm excitation/520 nm emission filters for 4 sec and read at 20 sec intervals for 3 min. […]

SMILES	baseline fluorescence [%]
Cc1nc2c(C(=O)NCc3ccc4c(c3)OCO4)c[nH]n2c(=O)c1Cc1ccccc1F	-1.24
